Among the data in PubChem BioAssay are z-score values, retold here.

The source made the active and inactive calls.

The nature of one assay: E. coli acrAB mutant growth effects, primary screen, E. coli filamentation inducers, strain DRC39, OD650, 48 h (AID 1179).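 Further: screen aims at cell division blockers that make cells filament.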 Particulars: E. coli DRC39 delta-acrAB growth, higher = more signal, called active from +8 up or from −8 down.
`C=C(COC)/C(=C/C[C@@H](OC(=O)c1ccncc1)c1cccc(OCCO)c1)c1cc(C(=O)OC)ccc1OC`: the z-score is 0.488 (inactive).
Regarding `O=C1NC(=O)C2C1C=CC(C(O)c1ccc3c(c1)OCO3)N2Nc1ccc(Cl)cc1Cl` (centres undefined), the z-score is -2.73 (inactive).
`[N-]=[N+]=NCc1ccccc1C[C@@]1(C(=O)NCCN2CCOCC2)N=C(c2ccc(OCCCO)cc2)O[C@@H]1c1ccccc1CN=[N+]=[N-]`: the z-score was 0.239 (inactive).
On the same count and under the same terms, under `C[N+](C)(C)CCCCCCNC(=O)[C@@H]1C[C@@H]2C(=O)NCC(=O)N2[C@@H]1c1ccc(O)cc1` stands 0.128 (inactive).
Still for that read-out and setting: as for `COC(=O)[C@@]1(Cc2ccccc2N=[N+]=[N-])N=C(c2ccc(OCCCO)cc2)O[C@H]1c1ccccc1`, the figure is -1.12 (inactive); as for `COCCOC(=O)N1C(=O)[C@@]2(c3cc(C#Cc4ccc(OC)cc4)ccc31)[C@H](C(=O)N1CCc3cc(OC)c(OC)cc3C1)[C@H]1C(=O)O[C@H](c3ccccc3)[C@H](c3ccccc3)N1[C@@H]2c1ccc(OCCO)cc1`, -1.19 (inactive); as for `O=C1O[C@H](c2ccccc2)[C@H](c2ccccc2)N2[C@H]1[C@@H](C(=O)N1CCCCCCC1)[C@]1(C(=O)Nc3ccc(C#CCCO)cc31)[C@H]2c1ccc(OCCO)cc1`, -0.656 (inactive).
For the compound `CCCC[C@H]1OB(O)C[C@H]2C1=C(COc1ccccc1)Cn1c(=O)n(-c3ccccc3)c(=O)n12`, the z-score was 0.0306 (inactive).

The next assay in a line: RPMI8226 myeloma cell viability, profiling panel, resazurin fluorescence, basal, 24 h, PK04 Diversity Set (AID 1180).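 Further: RPMI8826 multiple myeloma cell line at 5000 cells per well; test concentration not given here.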 Particulars: higher = more signal. (In general: The colour change of resazurin is a common sign of viable cells or microbes.)
In turn, `N#Cc1ccc(NN2C(C(O)c3ccccc3)C=CC3C(=O)N(c4ccccc4)C(=O)C32)cc1` (centres undefined) displayed a z-score of -1.15.
`O=C(NCc1ccccc1)[C@]1(Cc2ccccc2)N=C(c2ccc(OCCCO)cc2)O[C@@H]1c1ccccc1` yielded a z-score of -1.79.
The same measure, in the same setting: as for `CC(C)CCC[C@@H](C)[C@H]1CC[C@@]2(C)C3=C(CC[C@]12C)[C@@]1(C)CC[C@H](OC(=O)C(C)(C)C)C(C)(C)C1CC3` (some centres undefined), the figure is 0.662.
On the same count and under the same terms, under `NC(=O)NCC#Cc1ccc2c(c1)[C@]1(C(=O)N2)[C@H](c2ccc(OCCO)cc2)N2[C@H](c3ccccc3)[C@H](c3ccccc3)OC(=O)[C@H]2[C@@H]1C(=O)N1CCCCCCC1` stands -0.507.
`[N-]=[N+]=Nc1ccccc1[C@H]1OC(c2ccc(OCCCO)cc2)=N[C@@]1(Cc1ccccc1)C(=O)NCc1ccccc1` registered a z-score of -3.99.
Same read-out and setting: under `COCCOC(=O)N1C(=O)[C@@]2(c3cc(C#CCC(C(=O)OC)C(=O)OC)ccc31)[C@H](C(=O)N1CCCCCCC1)[C@H]1C(=O)O[C@H](c3ccccc3)[C@H](c3ccccc3)N1[C@@H]2c1ccc(O)cc1` stands 0.646; under `C=CC[C@]1(C(=O)NCC(O)CO)N=C(c2ccc(OCCCO)cc2)O[C@H]1c1ccccc1N=[N+]=[N-]` (some centres undefined), 0.245; under `O=C(Nc1cc(Br)ccc1C(=O)NCc1cccc(O)c1)c1ccccc1`, -0.565.
Compound `CC1CC/C=C\[C@H]2OC34C=CCN(c5ccc(Cl)cc5)C(=O)[C@H]3N(C(CO)C(C)C)C(=O)[C@]4(C)C2C(=O)O1` (some centres undefined) came in with a z-score of 0.399.
The same measure, in the same setting: under `CC1=C2[C@@H](CCc3ccccc3)OB(O)C[C@@H]2[C@@H]2C(=O)C=CC(=O)[C@@H]2C1` stands -1.13.
For the compound `[N-]=[N+]=NCc1ccccc1C[C@]1(C(=O)NCCN2CCOCC2)COC(c2ccc(OCCCO)cc2)=N1`, the z-score came to 0.106.
Still for that read-out and setting: under `COc1ccc(CCNC(=O)[C@@H]2c3ccccc3C(=O)N(Cc3ccccc3)[C@H]2c2ccc(CO)cc2)cc1` stands -0.648.
Still for that read-out and setting: under `C=CC[C@@]1(C(=O)NCC(O)CO)N=C(c2ccc(OCCCO)cc2)O[C@@H]1c1ccccc1` (some centres undefined) stands 0.934; under `CO[C@H]1O[C@H](CO)[C@@H](OC(=O)Nc2cccc(F)c2)[C@H](OC(=O)Nc2ccc3c(c2)OCO3)[C@H]1OC(=O)Nc1ccc2c(c1)OCO2`, -1.89; under `COc1ccc(C#Cc2ccc3c(c2)[C@]2(C(=O)N3)[C@H](c3ccc(OCCO)cc3)N3[C@H](c4ccccc4)[C@H](c4ccccc4)OC(=O)[C@H]3[C@@H]2C(=O)N2CCN(c3ncccn3)CC2)cc1`, 1.61.
Compound `COCC(=C=CC[C@@H](O)c1ccccc1OCCO)C[C@@H](O)c1ccccn1` gave a z-score of -0.348.
Same read-out and setting: under `CCCN1C(=O)[C@@]2(Cc3ccccc3)N=C(c3ccc(OCCCO)cc3)O[C@H]2c2ccccc21` stands -1.57.
Still for that read-out and setting: as for `NC(=O)NCC#Cc1ccc2c(c1)[C@]1(C(=O)N2)[C@H](c2ccc(OCCO)cc2)N2[C@H](c3ccccc3)[C@H](c3ccccc3)OC(=O)[C@H]2[C@@H]1C(=O)N1CCN(c2ncccn2)CC1`, the figure is 1.79; as for `C=CCC(OC(C)=O)[C@@H]1[C@@H](N(Cc2cccc3ccccc23)C(=O)c2ccc(C)cc2)c2cc(OCCCO)ccc2N1C(=O)c1ccc2ccccc2c1` (some centres undefined), 1.04; as for `COc1ccc([Si](C)(C)[C@@H]2[C@@H](CC(=O)N(CCO)Cc3ccccc3)O[C@]3(C(=O)N(Cc4ccc(N5CCOC5=O)cc4)c4ccccc43)[C@H]2C)cc1`, -2.31.
Same read-out and setting: under `COc1ccccc1CN1C(=O)c2ccccc2[C@](Cc2ccccc2I)(C(=O)NCCN2CCOCC2)[C@@H]1c1ccc(CO)cc1` stands -1.66; under `CN(C)CCCN1C(=O)[C@@]2(Cc3ccccc31)c1ccccc1C(=O)N(Cc1ccccc1)[C@H]2c1ccc(CO)cc1`, 0.246; under `Cc1ccc(S[C@]2(C(=O)O)CC(=O)N(Cc3ccccc3C(F)(F)F)[C@@H]2c2ccc(CO)cc2)cc1`, -0.285.
`CCOC(=O)C1=CC[C@@H](c2ccccc2)N(S(=O)(=O)c2ccc(C)cc2)[C@H]1C=C(C)C` registered a z-score of -2.1.
On the same count and under the same terms, as for `COCCOC(=O)N1C(=O)[C@@]2(c3cc(C#CCNC(N)=O)ccc31)[C@H](C(=O)N1CCCCCCC1)[C@H]1C(=O)O[C@H](c3ccccc3)[C@H](c3ccccc3)N1[C@@H]2c1ccc(OCCO)cc1`, the figure is 0.176.
For `CC(C)CNC(=O)[C@@]1(C)c2ccccc2C(=O)N(Cc2ccccc2)[C@H]1c1ccc(CO)cc1`, the z-score is -0.551.
Compound `C=CCC(OC(C)=O)[C@@H]1[C@@H](N(Cc2ccc(-c3ccccc3)cc2)C(=O)c2cccc3ccccc23)c2cc(OCCCO)ccc2N1C(=O)c1ccc2ccccc2n1` (some centres undefined) yielded a z-score of 0.131.
In turn, `COc1ccc([Si](C)(C)[C@@H]2[C@@H](CCO)O[C@]3(C(=O)N(Cc4ccccc4)c4ccc(N5C(=O)COc6ccccc65)cc43)[C@H]2C)cc1` gave a z-score of -0.976.
On the same count and under the same terms, under `C=C(COC)/C(=C/C[C@@H](OC(=O)c1ccncc1)c1cccc(OCCO)c1)c1cc(C(=O)OC)ccc1OC` stands 0.0987.
For the compound `O=C1NC(=O)C2C1C=CC(C(O)c1ccc3c(c1)OCO3)N2Nc1ccc(Cl)cc1Cl` (centres undefined), the z-score was -0.93.
In the case of `[N-]=[N+]=NCc1ccccc1C[C@@]1(C(=O)NCCN2CCOCC2)N=C(c2ccc(OCCCO)cc2)O[C@@H]1c1ccccc1CN=[N+]=[N-]`, the z-score was -0.971.
`C[N+](C)(C)CCCCCCNC(=O)[C@@H]1C[C@@H]2C(=O)NCC(=O)N2[C@@H]1c1ccc(O)cc1` gave a z-score of 0.203.
The same measure, in the same setting: as for `COC(=O)[C@@]1(Cc2ccccc2N=[N+]=[N-])N=C(c2ccc(OCCCO)cc2)O[C@H]1c1ccccc1`, the figure is -7.12; as for `COCCOC(=O)N1C(=O)[C@@]2(c3cc(C#Cc4ccc(OC)cc4)ccc31)[C@H](C(=O)N1CCc3cc(OC)c(OC)cc3C1)[C@H]1C(=O)O[C@H](c3ccccc3)[C@H](c3ccccc3)N1[C@@H]2c1ccc(OCCO)cc1`, 0.54; as for `O=C1O[C@H](c2ccccc2)[C@H](c2ccccc2)N2[C@H]1[C@@H](C(=O)N1CCCCCCC1)[C@]1(C(=O)Nc3ccc(C#CCCO)cc31)[C@H]2c1ccc(OCCO)cc1`, 0.543.
In the case of `CCCC[C@H]1OB(O)C[C@H]2C1=C(COc1ccccc1)Cn1c(=O)n(-c3ccccc3)c(=O)n12`, the z-score was -0.0851.
